# Screening results deposited in PubChem BioAssay by several laboratories.
# Fluor 339 460: intrinsic fluorescence of library compounds, ex339/em460 – biochemical, MLSMR library, data from DPM-DC assay, artefact control, profiling panel | compound autofluorescence, ex339/em460 nm, NADH buffer; stronger effect = higher value; 1 = no-compound wells, NADH background | fluorescence fold increase at 10 µM | 65,000 compounds, 5.5% hits | AID 709;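 active means at 10 µM, mean starting fluorescence two-fold or more over control wells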;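 further: signal is the first read of a kinetic run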
# Cdc25B inh: inhibitors of human Cdc25B phosphatase. P30305. recombinant Cdc25B, OMFP fluorescence Ex485/Em525. inhibition, %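 (compounds tested at 10 µM final in the well)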. 65,000 compounds, 0.1% hits; in the data active means inhibition above about 50%
# Abs 340nm: compound absorbs light at 340 nm | compound absorbance at 340 nm, fold over control | fold change at 10 µM | 65,000 tested, under 10 active | AID 708;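 active means at 10 µM dose, initial 340 nm absorbance at least 2 fold that of control wells; inactive means change under 2 fold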;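 further: initial absorbance extrapolated from kinetic A340 decline of NADH oxidation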
# NADH coupling: inhibition of NAD/NADH coupling enzymes, library profiling | 65,000 compounds, 0.02% hits | IC50, µM (titrated, usually from 10 µM), for inactives: at the top dose inhibition | coupled PK/LDH NADH assays, four targets;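 active means single-dose screening hits from any of four coupled enzyme assays that gave an IC50 when retested across doses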;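 further: the DPM-DC format reads NADH fluorescence rather than 340 nm absorbance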
# Hsp90 block: displaces geldanamycin probe from tumor Hsp90. inhibition, % at 30 µM. NCI-N417 lysate Hsp90, Cy3B-geldanamycin FP displacement. 64,000 compounds, 0.35% hits. P07900. AID 429;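 active means inhibition above 50%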;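 further: 0% = tracer plus lysate wells and 100% = tracer alone without lysate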
# MKP-1 inh: inhibitors of human MKP-1 phosphatase; P28562; recombinant MKP-1, OMFP hydrolysis fluorescence; inhibition, %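 (compounds tested at a single concentration somewhere between 10 and 100 µM)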; 65,000 compounds, 0.15% hits;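 active means inhibition above about 50%, limit read from the data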;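 further: 0% = DMSO max control wells and 100% = wells with enzyme stopped by NaOH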
# Target sequence (P28562 whole entry, looked up): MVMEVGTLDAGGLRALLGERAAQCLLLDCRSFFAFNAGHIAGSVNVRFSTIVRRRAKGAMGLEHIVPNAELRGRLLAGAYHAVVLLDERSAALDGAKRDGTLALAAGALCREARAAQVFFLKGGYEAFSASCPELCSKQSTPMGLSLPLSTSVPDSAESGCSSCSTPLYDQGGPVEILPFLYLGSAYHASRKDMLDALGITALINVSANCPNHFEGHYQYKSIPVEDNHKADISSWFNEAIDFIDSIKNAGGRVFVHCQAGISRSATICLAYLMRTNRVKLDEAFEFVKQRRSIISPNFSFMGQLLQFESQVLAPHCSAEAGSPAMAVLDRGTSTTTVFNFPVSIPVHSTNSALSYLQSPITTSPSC
# * hit, by the source's call; . = no result shown. Only some compounds are listed: those with a hit (about 5.7% of all), similar ones and a draw of the others.
SMILES,Fluor 339 460,Cdc25B inh,Abs 340nm,NADH coupling,Hsp90 block,MKP-1 inh
Cc1ccc(NC(=O)c2c(-c3c(F)cccc3Cl)noc2C)cc1F,1.1,-9,1,1%,-2,2
COc1ccc2oc(=N)c(C(=O)Nc3ccccc3)cc2c1,1.2,4,0.98,7%,-3,-35
CCn1c(SCc2nc3cc(OC)c(OC)cc3c(=O)[nH]2)nnc1-c1ccncc1,1.1,-8,0.99,8%,3,-27
COC(=O)Cn1c(=NC(=O)CSCC(=O)NC2CCCCC2)sc2cc(OC)ccc21,2.1*,-1,1.2,6%,-2,30
CCc1ccccc1N1C[C@@]23C=C[C@@H](O2)C(C(=O)OCC(C)C)[C@H]3C1=O (some centres not stated),1.1,3,0.99,8%,1,-3
O=c1ccc2ccc(O)c(O)c2o1,.,.,.,.,69*,.
COc1ccc(-c2ccc(=O)n(CC(=O)NCc3ccco3)n2)cc1,1.4,18,1,3%,-1,11
CN(C)CCNC(=O)c1coc(=O)c(Br)c1,3.7*,-11,1.1,10%,-1,4
CCOC(=O)c1oc2ccccc2c1NC(=O)COc1ccc(F)cc1,3.9*,-12,1.1,16%,-3,8
COc1ccccc1N1CCN(C(c2cccs2)c2nnnn2C2CCCC2)CC1 (configuration not stated),1.1,12,1,4%,0,7
Cc1nnc2sc(-c3ccc(NC(=O)c4ccc(-c5ccc(Cl)cc5Cl)o4)cc3)nn12,3.9*,2,1.1,6%,-60,31
Cn1nc(-c2ccc(Cl)cc2)c2cc(C(=O)NCC3CCCO3)sc21 (configuration not stated),2.1*,-6,1.1,5%,-2,32
COc1cc(-c2ccc(NC(=O)CN3CCCCC3)c(OC)c2)ccc1NC(=O)CN1CCCCC1,1.1,-22,1,11%,-2,-6
O=C(Nc1cnn(Cc2ccccc2)c1)c1cc2nc(-c3ccco3)cc(C(F)(F)F)n2n1,3.3*,-1,1.1,11%,0,14
c1ccn2c(c1)nc1c2nc2ccccn21,3.8*,-11,1.1,4%,-18,6
COCCSc1ccccc1C(=O)N1CCN(Cc2ccc3c(c2)OCO3)CC1,1.1,-7,1.1,5%,0,23
O=C(O)CCCC[C@@H]1CCSS1,.,.,.,.,5,.
COc1ccccc1OCc1nc2c3c(-c4ccccc4)c(-c4ccccc4)oc3ncn2n1,3.2*,-3,1.2,2%,-1,4
COc1ccc2[nH]c(=O)c(CN(Cc3ccco3)C(=O)c3ccccc3)cc2c1,3.7*,-1,1.1,8%,-3,-13
Cc1cc2nc(-c3cccnc3SCC(=O)NCc3ccco3)[nH]c2cc1C,3.7*,29,1.1,8%,-9,29
CCOCCCn1cnc2c(c1=O)c1nc3ccccc3nc1n2-c1ccccc1,3*,4,1.1,11%,-2,29
CCCn1c(CCC(=O)O)ccc1-c1ccc(F)cc1,2*,-7,1.1,8%,-7,29
CCOc1ccccc1C(=O)N(Cc1cccs1)C1CCS(=O)(=O)C1 (configuration not stated),1.1,-3,0.98,5%,-1,-15
O=C(O)CCCC(=O)Nc1ccc(Cl)c(Cl)c1,1,-9,1,8%,-4,3
COc1ccccc1C(=O)Nc1ccc2oc(-c3ccc(F)cc3)nc2c1,2.2*,-17,1.2,7%,0,17
SMILES,Fluor 339 460,Cdc25B inh,Abs 340nm,NADH coupling,Hsp90 block,MKP-1 inh
COc1cc(C(=O)N(Cc2cc3ccccc3[nH]c2=O)CC2CCCO2)cc(OC)c1OC (configuration not stated),1.3,1,1,9%,-4,-11
COC1=C(OC)C(=O)c2ccccc2C1=O,.,.,.,.,93*,.
COC(=O)CSc1nc(-c2cccs2)ccc1C#N,2.3*,20,1.1,6%,-4,-16
CCOC(=O)c1oc2c(CN3CCCCC3C)c(O)ccc2c(=O)c1-c1ccc(OC)c(OC)c1 (configuration not stated),1,-2,1.2,2%,4,-6
COc1ccccc1C(=O)NCCCN1CCCC1=O,1.1,-8,1,5%,-1,-3
Cc1cc(C)n2cc(CSc3ncccc3C(=O)O)nc2n1,5*,27,1,11%,-2,5
COC(=O)c1ccc(CSc2ncnc3c2sc2nc(N4CCOCC4)c4c(c23)CCCC4)o1,2.1*,-33,1.1,0%,-3,-11
CCC(C)(C)n1nnnc1CN(Cc1cccs1)Cc1cc2cc(OC)ccc2[nH]c1=O,1.7,0,1,7%,-1,26
O=C(NCc1ccco1)c1cc(-c2cccnc2)nc2ccccc12,1.2,2,1.1,4%,-3,18
Cc1onc(-c2ccccc2)c1C(=O)Nc1nnc(-c2ccncc2)s1,3.8*,6,1.2,8%,-8,11
N#CCCN(Cc1cccnc1)C(=O)Nc1cccc(Cl)c1,1.1,8,1,5%,2,24
CCOC(=O)C(CC)n1cnc2sc3c(c2c1=O)CCC3 (configuration not stated),1.1,84*,1,7%,2,-24
COCc1cc(C)n(CC(=O)NC(C)c2ccccc2)c(=O)c1C#N (configuration not stated),3.8*,1,1.1,9%,1,-5
C=CCn1cnc2c(c1=O)c1nc3ccccc3nc1n2/N=C/c1cccc(OC)c1,1.2,4,1.1,6%,7,-12
Nc1ccc[n+](Cc2ccccn2)c1,2.1*,8,1.1,8%,3,17
COCCCn1c2nc3ccccc3nc2c2c(=O)n(-c3ccccc3OC)c(C)nc21,1.9,22,1,11%,20,-11
CC(C)Cn1cc(C(=O)NCC2CCCO2)c2c3ccccc3n(C)c2c1=O (configuration not stated),2.5*,-3,1,9%,0,21
O=C(CN1C(=O)NC2(CCc3ccccc32)C1=O)c1ccc2c(c1)OCCO2 (configuration not stated),1.2,-5,1,7%,-6,-4
COC(=O)C1=C(C)NC(C)=C(C(=O)OC)C1c1ccccc1[N+](=O)[O-],0.57,5,0.98,4%,-1,-32
O=C(CSc1nc2ccccc2[nH]1)NCCN1CCCCC1,0.95,-7,0.97,9%,3,4
N#Cc1ccccc1NC(=O)COC(=O)CSc1nc2ccccc2o1,1.1,2,1,6%,-6,3
CCCN1C(=O)c2cc(C(=O)O)ccc2C1O (configuration not stated),1,-14,1,6%,1,-12
